# Experimental data reported in PMC5540273 (PLoS ONE, 2017).
# Test system: T1, MEK5
# T1 construct: gene MAP2K5
# 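Note: kd values determined as follow-up on hits from a single-replicate KINOMEscan panel screen.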
row,Compound,Kd [nM]
1,COc1cc(Nc2nccc(N3CCC(NC(=O)C4COc5ccccc5O4)C3)n2)cc(OC)c1OC (centres unmarked) [GSK1379761],180
2,Cc1ccc(Oc2ccc(Nc3ncnc4cc[nH]c34)cc2C)cn1,9
3,Nc1n[nH]c2ncc(-c3ccccc3)cc12 [SB-517081],660
4,COc1cc2nccc(Nc3ccc(OCc4ccc(NC(C)=O)cc4)cc3)c2cc1OC.Cl [GW440135],52
5,COc1cc2ncn(-c3cc(OCCCc4ccccc4)c(C(N)=O)s3)c2cc1OC [GSK205189],280
6,COc1cc2nccc(Nc3cccc(Oc4ccccc4)c3)c2cc1OC.Cl [GW284543],11
7,Nc1nccc2scc(-c3ccc4c(c3)CCN4C(=O)Cc3ccccc3)c12 [GSK2576924],530
8,COc1cc2ncn(-c3cc(OCc4ccncc4Br)c(C(N)=O)s3)c2cc1OC [GW854278],78
9,COc1cc2ncn(-c3cc(OCc4ccncc4)c(C(N)=O)s3)c2cc1OC [GSK336313],670
10,COc1cc2ncn(-c3cc(OCc4ccc(S(C)(=O)=O)cc4)c(C(N)=O)s3)c2cc1OC [GW869979],470
11,COc1cccc(-n2cnc3c(N)ncnc32)c1 [SKF-97416],1300

# Test system: MYLK2
row,Compound,Kd [nM]
1,O=C(Nc1n[nH]c2cc(-c3ccccc3F)ccc12)C1CC1 [SB-733371],110
2,O=C(Nc1n[nH]c2nc(-c3ccccc3)c(Cl)cc12)C1CC1 [SB-734909],150
3,O=C(Nc1n[nH]c2nc(-c3ccccc3)c(Br)cc12)C1CC1 [SB-708998],60
